Unmarked numbers belong to inactive results. How the calls were made is not given here.
The molecules below were run against Pantothenate synthetase (Mycobacterium tuberculosis (strain ATCC 25618 / H37Rv)) (UniProt P9WIL5) (assay: Coupled enzyme confirmation of inhibitors against recombinant Mtb PanC (AID 375;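 further: 0% = full reaction with vehicle and 100% = no enzyme background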)). Settings: coupled enzyme assay; at 10 µM, active compounds read high.
Sequence of Pantothenate synthetase (Mycobacterium tuberculosis (strain ATCC 25618 / H37Rv)) (P9WIL5 whole entry, looked up): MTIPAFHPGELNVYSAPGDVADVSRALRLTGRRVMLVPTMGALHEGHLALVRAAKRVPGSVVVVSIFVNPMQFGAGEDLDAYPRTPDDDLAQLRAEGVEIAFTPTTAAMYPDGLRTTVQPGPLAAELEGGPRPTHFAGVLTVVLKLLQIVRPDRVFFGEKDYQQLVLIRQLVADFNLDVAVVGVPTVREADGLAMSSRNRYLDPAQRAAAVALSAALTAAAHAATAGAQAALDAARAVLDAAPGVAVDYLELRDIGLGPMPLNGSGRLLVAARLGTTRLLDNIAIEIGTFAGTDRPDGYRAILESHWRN

SMILES | inhibition [%]
COc1ccc(CCN(C)CCCC(C#N)(c2ccc(OC)c(OC)c2)C(C)C)cc1OC (stereo not given) | 0
CCc1nc(N)c(C#N)c(-c2ccncc2)c1C | 0
CCCCOC(=O)c1[nH]c2c(c1C)C(=O)CC(c1cc(OC)c(OC)c(OC)c1)C2 (stereo not given) | 10
CCOc1ccccc1-n1c(SCC(=O)NC(C)CC)nnc1-c1ccoc1C (stereo not given) | 0
COc1ccc(S(=O)(=O)Nc2cc(C)on2)cc1OC | 0
N#Cc1c2n(c(=S)n(-c3ccccn3)c1=O)CCCCC2 | 2
CCOC(=O)C1=C(C)Nc2nnnn2C1c1c[nH]c2ccccc12 (stereo not given) | 3
CCC(C(=O)NC(C)CCc1ccco1)n1nc(C)n2c(cc3occc32)c1=O (stereo not given) | 0
CC1(C)CC(=O)C2=C(C1)NC(=O)CC2C(=O)NCc1ccc(F)cc1 (stereo not given) | 0
CCOc1ccccc1-n1nnnc1SCC(=O)Nc1cc2oc3ccccc3c2cc1OC | 0
Cc1nc2ccc(S(=O)(=O)NCC(=O)N(C)Cc3ccco3)cc2s1 | 0
COc1ccc(OC)c(C2C3=C(CCCC3=O)Nc3c2c(=O)n(C)c(=O)n3C)c1 (stereo not given) | 0
O=C(COC(=O)CCC1CCCC1)Nc1ccc(Cl)cn1 | 2
CCN1C(=O)NC(c2cc(Br)ccc2OC)C(C(=O)OC)=C1C (stereo not given) | 0
CC(C)CCn1c(N)c(S(=O)(=O)c2cccs2)c2nc3ccccc3nc21 | 0
COc1cccc2cc(C(=O)N3CCc4ccccc43)c(=O)oc12 | 1
CCOC(=O)CSc1nnc(-c2cccnc2)n1Cc1ccccc1 | 0
CC(=O)N1c2c(cc(Br)cc2S(=O)(=O)NCC2COc3ccccc3O2)CC1C (stereo not given) | 2
O=C(O)c1ccccc1S | 0
O=C(CN1CCC(n2nnc3cc(F)ccc32)CC1)Nc1ccc2c(c1)CCC2 | 0

SMILES | inhibition [%]
CC(=O)NCCc1ccc(S(=O)(=O)NCc2ccc3c(c2)OCO3)cc1 | 0
COc1ccccc1NC(=O)NCCCN1CCN(c2cccc(Cl)c2)CC1 | 2
CCOC(=O)C1CCN(c2c(NCCN3CCN(c4ccccc4)CC3)c(=O)c2=O)CC1 | 0
COc1ccc2c(c1OC)C(=O)OC2C1c2c(cc3c(c2OC)OCO3)CCN1C (stereo not given) | 0
Nn1c(SCC(=O)NC2CCCCC2)nnc1C1CC1 | 0
O=C(CCN1CCOCC1)Nc1ccc2c(c1)CCC2 | 4
Cc1cccc(NC(=O)CCN2CCN(C/C=C/c3ccccc3)CC2)c1 | 0
COc1ccc(C(=O)c2ccccc2)c(O)c1 | 1
O=C(CSc1n[nH]c(-c2cccs2)n1)N1CCN(S(=O)(=O)c2ccccc2)CC1 | 0
O=C(Nc1ccc(S(=O)(=O)N2CCc3ccccc32)cc1)c1ccc2c(c1)OCO2 | 0
COc1ccc(CCNC(=O)CN(c2ccccc2OC)S(C)(=O)=O)cc1 | 0
CCc1ccc(C=NC23CN4CN(CN(C4)C2)C3)s1 | 0
COc1ccc(NC(=O)C23CCC(C)(C(=O)C2)C3(C)C)cc1 (stereo not given) | 0
COc1cc(C)c(-c2cc(C(=O)O)c(C)o2)cc1C(C)C | 0
CC(C(=O)NC(=O)NC1CCCCC1)N1CCN(c2ccccn2)CC1 (stereo not given) | 0
COc1ccccc1Nc1ncnc2c1cnn2-c1cccc(C)c1 | 0
CCCCN(C(=O)c1ccc(Cl)cc1)C1CC2CCC(C1)N2C (stereo not given) | 0
COC(=O)CCC(=O)Nc1ccc(S(=O)(=O)N2CCCCCC2)cc1 | 0
C1CCC2=NCCCN2CC1 | 7
CCOc1cc(/C=N/n2cnnc2)cc(Br)c1O | 0

Reference: PubChem BioAssay
